About 2,900 (63%) of roughly 4,600 compounds were called active.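 How the source made its calls: active means inhibition of yeast growth at or above a set limit in either of two replicates at 10 µM; inactive means the rest.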 The set was probably picked from earlier hits. A selection follows.
Assay: TIM10 isogenic control strain growth inhibition – single concentration, luminescence, S. cerevisiae, counter-screen for tim10-1 synthetic lethality project, confirmation (AID 463215);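 further: isogenic wild-type TIM10 control yeast grown in succinate dextrose medium; this counterscreen used the strain with wild-type TIM10; 0% = yeast with DMSO and 100% = medium wells lacking yeast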
Details: BacTiter-Glo luminescence, 24 h, at 10 µM, stronger effect = higher value

SMILES	inhibition
O=C(NCCc1ccc(F)cc1)c1ccc(S(=O)(=O)N2CCCCC2)cc1	53.5% (active)
O=C(CC(O)(C(F)(F)F)C(F)(F)F)Nc1ccc(Cl)c(Cl)c1	92.4% (active)
Cc1cccc(NC(=O)c2ccc([N+](=O)[O-])o2)c1	81.6% (active)
Nc1cc(OC(=O)c2ccccc2Br)nn1S(=O)(=O)c1ccccc1	48% (active)
CC(C)N(Cc1ccccc1)C(=S)Nc1ccc(OC(F)F)cc1	-14% (inactive)
COc1ccc(CN(C(=O)CSc2nnc(-c3ccc(OC)c(OC)c3)o2)c2ccc(F)cc2)cc1	19% (inactive)
Fc1ccc(/C=N/n2c(COc3ccccc3)n[nH]c2=S)cc1	37% (active)
N/C(=N\OC(=O)Nc1ccc(Cl)c(Cl)c1)c1ncc(C(F)(F)F)cc1Cl	72.8% (active)
CC1CCCCC1NC(=O)/C(C#N)=C/C=C/c1ccccc1[N+](=O)[O-] (configuration not stated)	41.3% (active)
Cc1ccc(Nc2nc(Cl)c(C=O)s2)cc1	10.7% (inactive)
COc1cc([N+](=O)[O-])ccc1NC(=O)COC(=O)CCOc1ccc(C)cc1	43.4% (active)
COc1ccc(-c2oc3ncn(Cc4ccco4)c(=N)c3c2-c2ccc(OC)cc2)cc1	38.8% (active)
COc1ccc2nc(N3CCN(C(=O)c4ccc([N+](=O)[O-])o4)CC3)sc2c1	82.2% (active)
Cc1csc(NC(=S)Nc2cccc(Cl)c2)n1	9.5% (inactive)
Cc1ccc(-c2cn3cc(C)ccc3n2)cc1	67% (active)
COc1cccc(OCc2cc(C(=O)N3CCN(C(=O)c4ccco4)CC3)no2)c1	8.3% (inactive)
Cc1cc(C)c(S(=O)(=O)c2ccccc2)c(OC(=O)c2c(F)cccc2Cl)n1	-5.1% (inactive)
CC(C)CC(=O)NC(=S)Nc1ccc(F)cc1F	15.1% (inactive)
CCOC(=O)C(=Cc1ccccc1OC)C(=O)OCC	27.6% (inactive)
CC1CCCC(C)N1C(=O)CN1CCN(c2nc(-c3ccc(F)cc3)cs2)CC1 (configuration not stated)	39.2% (active)
O=c1[nH]cnc2c1c(-c1ccccc1)cn2-c1ccc(F)cc1	-25.6% (inactive)
O=c1oc(-c2ccccc2NS(=O)(=O)c2ccc(Cl)cc2)nc2ccccc12	41.5% (active)
CCCc1nc2c(c(=O)c3ccccc3n2C)c(=O)n1C1CCCCCC1	-18.1% (inactive)
Cc1ccc(N2C(=O)C3C4C=CC(CC4)C3C2=O)cc1Cl (configuration not stated)	0.2% (inactive)
CCSC1=C(C#N)C(=O)n2c1cc1c2CCCC1	56.2% (active)

SMILES	inhibition
COC(=O)c1sccc1NS(=O)(=O)c1ccc(F)cc1F	42.8% (active)
COc1ccc(O)c(C(=O)c2cnc3c(c2)c(-c2ccc(F)cc2)c(C#N)c(=O)n3C)c1	3.75% (inactive)
O=C1NC(=O)C2C1C(c1ccc([N+](=O)[O-])cc1)=NN2Cc1ccccc1 (configuration not stated)	4.5% (inactive)
COc1ccccc1-c1n[nH]c2c1[C@H](C)CC[C@H]2C(C)C	50.2% (active)
COc1ccc(NC(=O)/C(Cl)=C(/Cl)S(=O)Cc2ccc(C)cc2)cn1 (configuration not stated)	88% (active)
Oc1ccccc1C1=NN(c2ccccc2)C(c2ccccc2)C1 (configuration not stated)	70.5% (active)
CC(/C=N/NC(=O)c1cc(-c2ccc3ccccc3c2)n[nH]1)=C\c1ccco1	42.5% (active)
COc1ccc(OC)c2sc(NC(=O)C3COc4ccccc4O3)nc12 (configuration not stated)	34.8% (active)
CSCCC(NS(=O)(=O)/C=C/c1ccccc1)C(=O)N1CCC(C)CC1 (configuration not stated)	2.25% (inactive)
CCCCC1(C(=O)OCC)NC(c2ccc(O)cc2)C2C(=O)N(c3ccccc3)C(=O)C21 (configuration not stated)	7% (inactive)
COc1cc(Br)cc(/C=N/c2ncn[nH]2)c1O	35% (active)
O=c1oc2ccccc2cc1-c1csc(Nc2ccc(O)cc2)n1	39.9% (active)
COc1nc(NC2CCCCC2)nc(N2CCCCCC2)n1	-15.7% (inactive)
COc1ccc(-c2cc(-c3ccc(N)cc3)nc(N)c2C#N)cc1OC	33.8% (active)
c1ccc(C2=Nc3cccc4cccc(c34)N2)cc1	-39.8% (inactive)
CC(C)NC(=O)/C(C#N)=C\c1ccc(N(C)C)c(Br)c1	46.6% (active)
CC(=NCc1ccc2c(c1)OCO2)C1=C(O)c2ccccc2C1=O	66.2% (active)
CCOC(=O)CNC(=O)CSc1ncccc1-c1nc2ccccc2[nH]1	1.05% (inactive)
Cc1ccc(NC(=O)c2cccs2)cc1S(=O)(=O)N(C)C	-1.3% (inactive)
Cc1ccc(/C=N/NC(=S)NC2CCCCC2)o1	11.8% (inactive)
CC1=C/C(=N\OS(=O)(=O)c2ccccc2)C=CC1=O	-32.8% (inactive)
O=[N+]([O-])c1cccc(Nc2c3ccccc3nc3ccccc23)c1	21.6% (inactive)
O=[N+]([O-])c1ccc2c(c1)Nc1nc3ccccc3nc1N2	83.8% (active)
N/C(=N\OC(=O)Cc1ccccc1[N+](=O)[O-])c1ccc(Br)cc1	53% (active)
N/C(=N\OC(=O)CCc1ccccc1)c1ccc(Cl)cc1	57.2% (active)

SMILES	inhibition
CC(C)c1ccc(NC(=S)NC2CC3C=CC2C3)cc1 (configuration not stated)	35.2% (active)
Cc1ccc(-c2ccnc3nc(Sc4ncc(C(F)(F)F)cc4Cl)nn23)cc1	29.6% (inactive)
Cc1oc2c(c1C(=O)N1CCOCC1)C(=O)c1ccccc1C2=O	22.8% (inactive)
O=C(Nc1ccc(Br)cn1)c1ccc([N+](=O)[O-])o1	46.5% (active)
CCn1c(CSCc2c(Cl)cccc2Cl)n[nH]c1=S	35.4% (active)
CN(C)c1ccnc2sc(C(=O)c3ccccc3)c(N)c12	25.4% (inactive)
COc1ccc(S(=O)(=O)N2CCN(C(C)C(=O)Nc3ccc(C(C)C)cc3)CC2)cc1 (configuration not stated)	38.8% (active)
O=C(Nc1ccc(NC(=O)c2cccs2)cn1)c1ccco1	32.2% (active)
O=C(Nc1ccccc1Cl)/C(Cl)=C(\Cl)S(=O)c1ccccc1 (configuration not stated)	89.6% (active)
COC(=O)c1c(NC(=O)COc2ccc(Cl)cc2Cl)sc2c1CC(C)(C)NC2(C)C	45.8% (active)
Cc1cc(N=Nc2ccc3ccccc3c2)ccc1O	88.4% (active)
CNC(=S)N/N=C/c1cn(Cc2ccc(C)cc2)c2ccccc12	53.4% (active)
COc1ccc2[nH]cc(/C=C(/C#N)S(=O)(=O)c3ccccc3)c2c1	38% (active)
CC1CCC2CCCCC2N1C(=O)c1cc([N+](=O)[O-])cc([N+](=O)[O-])c1 (configuration not stated)	33% (active)
O=C(Nc1ccc2c(c1)CCC2)c1ccc(Br)s1	44% (active)
O=C(/C=C/Sc1ncn[nH]1)c1ccc(Cl)cc1	79% (active)
N/C(Cc1ccc([N+](=O)[O-])cc1)=N\OC(=O)C1CCCCC1	49.2% (active)
O=C(Cc1ccccc1)NC(=S)Nc1ccc(N2CCCCC2)cc1	39.8% (active)
CC(=O)N1C(C)c2ccccc2C(C)(C)CC12CCCCC2 (configuration not stated)	-16% (inactive)
N#C/C(=C\c1cccnc1)C(=O)Nc1ccc(SC(F)F)cc1	42.2% (active)
Cc1cccc(/C(N)=N/OC(=O)c2ccccc2Cl)c1	77.7% (active)
O=[N+]([O-])c1ccccc1S(=O)(=O)Nc1cccc2cccnc12	19.5% (inactive)
COc1cccc(NC(=O)CSc2nccn(-c3ccc4c(c3)OCCO4)c2=O)c1	8.7% (inactive)
CC(C)Oc1c(Br)cc(Br)cc1/C=N/NC(N)=S	23.6% (inactive)
CN1C(=O)/C(=N/OC(=O)c2ccccc2Br)c2ccccc21	61.5% (active)

SMILES	inhibition
O=C(Nc1cccc(S(=O)(=O)N2CCCC2)c1)c1cncc(Br)c1	-2.05% (inactive)
O=C(Nc1nnc(SCc2c(Cl)cccc2Cl)s1)C1CCCO1 (configuration not stated)	41% (active)
Cc1ccc(-c2nn(C(C)(C)C)c3ncnc(N)c23)cc1	54.8% (active)
COc1ccc2c(c1)cc1n2CCN=C1NN	51.4% (active)
CCNC(=S)N(CCc1c(C)[nH]c2ccc(C)cc12)Cc1ccco1	20.2% (inactive)
O=C1c2ccccc2S(=O)(=O)N1CC(O)Cn1c2ccccc2c2ccccc21 (configuration not stated)	46.1% (active)
Cc1ccc2nc(-c3ccc(SCC(=O)Nc4cc(C)on4)nc3)[nH]c2c1	2.7% (inactive)
O=C(Nc1cccc(Cl)c1)OCc1ccccn1	41.4% (active)
O=C(NC(Nc1nc2ccc([N+](=O)[O-])cc2s1)(C(F)(F)F)C(F)(F)F)c1ccccc1	77.7% (active)
Oc1ccccc1-c1cc(-c2ccc(Cl)cc2)n[nH]1	55.5% (active)
O=C1[C@@H](c2ccccc2)[C@@H](c2ccccc2)N1c1cccnc1	61.4% (active)
Cc1ccccc1OCC(=O)Nc1ccc(N2CCN(C(=O)C(C)C)CC2)c(Cl)c1	62.8% (active)
Cc1ccc2nc(N(CCN(C)C)C(=O)C3=COCCO3)sc2c1	34.9% (active)
Cc1cc(N)n2nc(-c3ccc(C(C)(C)C)cc3)cc2n1	9.25% (inactive)
COc1ccc(/C=C(\C#N)C(=O)ONC2=NCCCCC2)cc1	59% (active)
O=C(N/N=C\c1cccc(Br)c1)c1ccccc1-n1cccc1	-4.2% (inactive)
CCc1sc(C(=O)N2CCN(CC(=O)Nc3cccc(F)c3)CC2)cc1C	60.8% (active)
O=C(O)c1ccc(N/N=C/c2cn(-c3ccccc3)nc2-c2cccs2)cc1	64.8% (active)
NC(=S)N/N=C/c1coc2cc(Cl)ccc2c1=O	50.8% (active)
O=C(CCN1CCc2ccccc2C(O)(c2ccccc2)C1)c1ccc2c(c1)OCCO2 (configuration not stated)	46.2% (active)
O=C(NCc1ccco1)c1cc2sccc2n1Cc1ccc(F)cc1	23.6% (inactive)
COCCNC(=O)/C(C#N)=C/c1cccc(OCc2ccccc2)c1	69.5% (active)

— PubChem BioAssay AID463215 (Sanford-Burnham Center for Chemical Genomics, 2010)
